Data: PubChem BioAssay AID1159606 (Sanford-Burnham Center for Chemical Genomics, 2016)
“And” between values parts separate entries of the source, which are not always exact repeats. Equal entries are not always repeated. The campaign covered roughly 360,000 compounds. About 7,300 (2%) were called active. The sample holds actives, similar compounds and a random draw of the others, so the mix is not that of the screen. Rule as the data show it: active = inhibition above about 50%; inactive = the rest.

assay: blockers of TWEAK-induced Fn14 reporter activity – luciferase reporter cells, uHTS, primary screen (AID 1159606); conditions: TWEAK-stimulated Fn14 reporter cells, luciferase luminescence, 8 h; at 10 µM; stronger effect = higher value

inhibition, inactive:
Cc1ccc(S(=O)(=O)N2CCC(=O)N([C@H](COCc3ccccc3)Cc3ccccc3)CC2)cc1 1.7%
C/C(=N/NC(=S)Nc1ccccc1)c1ccc2c(c1)OCO2 -46.3%
CC(C)[C@@H]1NC(=O)c2cc([N+](=O)[O-])cc(I)c2NCCC[C@@H](C(=O)NC(CC(=O)O)C(N)=O)NC(=O)[C@H](CO)NC1=O (stereo partly specified) -9.29%
COc1cc(SC)ccc1C(=O)NNC(=O)C1COc2ccccc2O1 (stereo unspecified) -29.7%
Cc1cccc(CN2CCC(CNC(=O)Nc3ccc(F)c(Cl)c3)CC2)c1 10.9%
COc1ccc(NC(=O)CN2C(=O)NC(C)(c3ccccc3)C2=O)cn1 (stereo unspecified) -0.71%
Cc1ccccc1S(=O)(=O)N1[C@@H](c2cccc(Cl)c2)C(C(=O)OC(C)(C)C)=CC[C@H]1c1ccc(Cl)cc1 -24.3%
COc1cc2nnn(-c3ccncc3)c2cc1OC 1.57%
Nc1[nH]c(C(=O)c2ccccc2)c(-c2ccncc2)c1C(=O)NCc1cccc2ccccc12 36%
CSc1nnc(CNC(=O)c2ccccc2)n1-c1ccc(F)cc1 23.6%
COC(=O)N(C)C[C@@H]1OCc2cnnn2CCCC(=O)N([C@@H](C)CO)C[C@@H]1C 19.1%
CCOc1ccc(CN2CCN(CCCc3ccccc3)C(CCO)C2)cc1 (stereo unspecified) 1.65%
O=C(/C=C/[C@H]1O[C@@H](n2cnc3c(NC(=O)c4ccccc4)ncnc32)[C@H](O)[C@@H]1O)NCc1ccccc1 -7.74%
CCC(=O)N(Cc1cc2ccccc2[nH]c1=O)c1ccc(OC)cc1 -8.72%
CCOC(=O)N1CCN(C(=O)C2CCCN(c3ncnc4c3sc3cccc(F)c34)C2)CC1 (stereo unspecified) 28.8%
Cc1ccccc1NC(=O)NC1(C(=O)N2CCCC2)CCCCC1 -3.42%
O=C1CCCCN1CCCC(=O)N1CCCC(Nc2ccc(F)cc2)C1 (stereo unspecified) 10.3%
CCCCn1c(O)c(N=NC(=O)Cn2c(C(F)(F)F)nc3ccccc32)c2ccccc21 -12.1%
O=C(c1ccccc1)N1CCN(C(=O)c2cc3nc(-c4ccccc4)cc(C(F)(F)F)n3n2)CC1 12%
O=C(c1ccc2c(c1)C(=O)N(c1ccc(Cl)cc1)C2=O)N1CCN(c2ccccn2)CC1 -12.4%
CCOC(=O)C1(CC2CCCCO2)CCN(Cc2nc(-c3cccs3)oc2C)CC1 (stereo unspecified) -0.53%
Clc1ccc(Cn2ncc3c(NCc4cccnc4)ncnc32)cc1 31.4%
O=C1NC[C@H](CCCCN2C[C@H](Cc3ccccc3)N(Cc3ccccc3)C(=O)C2=O)N(CCc2ccc(O)cc2)C1=O -9.13%
CC(=O)Nc1ccc(NS(=O)(=O)c2ccc3c(c2)NC(=O)CC(=O)N3)cc1 10.3%
Cc1nnsc1C(=O)Nc1cccc(Cl)c1C -11.4%
O=C(Nc1sc2c(c1-c1nc3ccccc3[nH]1)CCCC2)C1CC1 -8.49%
CC1Cc2[nH][nH]c(=O)c2C(C2CC2)O1 (stereo unspecified) 4.07%
CCOC(=O)CCc1c(C)c2ccc(OCc3nn[nH]n3)c(C)c2oc1=O 11.4%
CC(CN1CCCCC1)OC(=O)c1ccccc1Cl (stereo unspecified) 16.6%
CC1CCCCC1NC(=O)COc1ccc(C#N)cc1 (stereo unspecified) 2.53%
C#CCNC(=O)C[C@@H]1C[C@@]2(C(=O)OCC)CCCC=C2N(Cc2ccco2)C1=O -4.62%
Cc1cc(N2C(=O)c3ccc(C(=O)NCc4ccccc4)cc3C2=O)no1 -3.3%
CS/C(=C\C(=O)c1ccco1)Nc1ccccc1Cl -3.35%
O=C(Nc1ccc(Cl)cc1)c1cc2nc(C3CC3)cc(C(F)(F)F)n2n1 -7.24%
CCOc1ccc(NC(=O)CN(C)CC(=O)Nc2cccc(Cl)c2C)cc1OCC 5.07%
N#Cc1ccccc1Sc1ccccc1C(=O)OCC(=O)NC1CCCCC1 1.09%
CCN(CC)CCn1c(=S)[nH]c2ncccc2c1=O 11.7%
O=c1cc(N2CCCCC2)c(-c2ccccc2)nn1Cc1cccc(F)c1 -1.41%
CCCCn1nnnc1C(c1ccccc1)N1CCN(c2ccccc2OC)CC1 (stereo unspecified) -11.6%
CC1CN(C(=O)CN2C(=O)NC(C)(c3ccccc3)C2=O)CC(C)O1 (stereo unspecified) 0.1%
O=C(COc1cccc(F)c1)Oc1ccc(C(=O)c2ccccc2)cc1 10.4%
CCCOc1ccc(F)cc1-c1cc(C(=O)NCc2ccc(F)cc2)[nH]n1 24.1%
Cc1ccc(-n2cc3ccc([N+](=O)[O-])cc3n2)cc1 39.8%
CC(=O)Nc1c2c(nn1-c1cccc(C)c1)CSC2 -5.72%
Brc1ccc(-c2nn[nH]n2)cc1 5.03%
CC(C)c1ccccc1OCC(O)CN(CC(O)COc1cccc2ccccc12)C(C)C (stereo unspecified) -15%
O=C(Nc1cccc2ccccc12)c1[nH]c(-c2ccccc2)c2c1C(=O)N(C1CC1)C2=O -46.7%
COc1ccc(C(C#N)Nc2ccccc2C)cc1 (stereo unspecified) -0.99%
Cc1[nH]c2ccccc2c1C(=O)C(=O)NCc1nnnn1-c1cccc(F)c1 3.05%
COc1ccc(CN2C(=O)C(CC(=O)NCCN3CCOCC3)CC(C(=O)N(C(C)C)C(C)C)=C2C)cc1 (stereo unspecified) 14.2%
CCOc1ccc(-c2c(C)n([O-])c3c([n+]2=O)CCCC3)cc1 -15.2%
CO/N=C(\C(=O)N[C@@H]1C(=O)N2C(C(=O)O)=C(COC(C)=O)CS[C@H]12)c1csc(N)n1 (stereo in doubt) 15% and 5.82% and -5.11%
CCc1cc(C(=O)Nc2nnc(C3CC3)s2)sc1C 7.61%
CC(=O)c1nc(N2C(=O)C3CC=C(C)CC3C2=O)sc1C (stereo unspecified) -2.22%
O=S1(=O)CC(N2CCN(CCO)CC2)CN1Cc1cn(Cc2cccc(Cl)c2)nn1 (stereo unspecified) 13.2%
O=C(Cc1ccc(Cl)cc1)NCc1nc(-c2ccccc2)no1 -18%
COc1cc(-c2nnc(Cn3cc(C(F)(F)F)ccc3=O)o2)cc(OC)c1OC -25.3%
O=C(Nc1ccccc1)Nc1nnc(COc2ccccc2F)s1 -8.31%
Cc1ccc(S(=O)(=O)N2CCN(C(=O)c3ccccc3-c3nc4ccccc4s3)CC2)c(C)c1 -40.8%
O=C(Nn1cnc2ccccc2c1=O)c1ccc(F)cc1Cl -23.3%
COc1ccc(C(=O)NC(C)CCc2ccccc2)c(OC)c1 (stereo unspecified) -8.93%
CC(=O)c1sc(N/N=C/c2ccc(C(C)C)cc2)nc1C -16.6%
COc1cccc(C2c3[nH]c4ccccc4c3CCN2Cc2cccc(C)n2)c1 (stereo unspecified) 1.39%
COc1cccc(-n2c(=S)[nH]c3c(oc4ccccc43)c2=O)c1 22.3%
CC(C)(C)c1nc2ccccc2c(=O)n1N1C(=O)c2ccccc2C1=O 20.8%
CCOC(=O)[C@]12CCCC=C1N(Cc1ccc(Cl)cc1Cl)C(=O)[C@H](CC(=O)N1CCCCC1)C2 7.58%
COC(=O)c1ccc2nc(-c3ccc(F)cc3)c(Cc3ccc(C)cc3)n2c1 -0.5%
Cc1cn(C2C=CC(CO)O2)c(=O)[nH]c1=O (stereo unspecified) -1%
Cc1ccc(CN(CC(=O)NCC2CCCO2)S(=O)(=O)c2ccc(C)cc2)cc1 (stereo unspecified) 5.7%
COc1cccc(OC)c1C(=O)Nc1ccc(Cc2ccncc2)cc1 -17.4%
COC(=O)c1ccc2nc(-c3ccccc3)c(Cc3ccc(OC)cc3C)n2c1 -3.6%

inhibition, active:
Cc1ccc(-n2ncc3c(N4CCN(c5ccc(F)cc5)CC4)ncnc32)c(C)c1 73%
Cc1ccc(N(Cc2cc(=O)[nH]c3ccccc23)C(=O)CCl)cc1 52.1%
Cc1ccc(-c2cn3cc([N+](=O)[O-])ccc3n2)cc1 76.3%
COc1cccc(/C=C/C(=O)OCC(=O)N2CCN(c3ccccc3)CC2)c1 77.7%
O=S1(=O)CCC(NC(=S)SCc2ccccc2Br)C1 (stereo unspecified) 54.2%
CCOC(=O)c1cc(-c2sc(NC(=O)c3ccccc3)nc2C)n(Cc2ccccc2)n1 54.7%
Cc1ccc(-c2cn3cc(C)ccc3n2)cc1 105%
Cc1ccc(NC(=O)Nc2nnc(-c3ccncc3)s2)cc1 54.9%
CC(C)CCNC(=O)c1ccc2c(Cl)c3c(nc2c1)CCC3 58.4%
COc1ccc(C(=O)/C=C/Nc2ccccn2)cc1 97.4%
COc1ccc(C(C#N)=C2C=CC(=NO)c3ccccc32)cc1 88%
N#Cc1ccc(C(=O)Nc2nc(-c3cccs3)c(C(=O)C(F)(F)F)s2)cc1 58.4%
Cn1c(-c2ccc(C(F)(F)F)cc2)cc2onc(-c3ccccc3)c2c1=O 51.4%
CN(C)S(=O)(=O)c1ccc(N2CCCC2)c(C(=O)NCc2ccccc2)c1 63.4%
COc1ccc2nc(Nc3nc(-c4cc5ccccc5oc4=O)cs3)sc2c1 64.4%
